Test results as given in PubChem BioAssay AID1159580 (chemical genetic matrix, 2015).
The campaign covered roughly 5,500 compounds. About 2,000 (36%) were called active. Not shown: some 18% with an inconclusive outcome. The list shows a part of the results. Values without a mark were called inactive. No stated cut-off is given here; in the data, active means normalized growth mostly below about 0.91 (no sharp cut-off); inconclusive means no clear call, values can overlap the other calls; inactive means mostly above about 0.92.

Assay: chemical genetic growth profiling, strain panel (AID 1159580);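 further: tested at 20 µM; growth read once vehicle control cultures reached saturation at 30 °C; 1 = growth at the plate median or of vehicle wells; lower values mean less growth of the strain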
Conditions: growth OD

Question: Which results are given for `CC(=O)c1c(O)c(C)c(O)c2c1oc1c(C(C)=O)c(O)c(C)c(O)c12`?
Answer: normalized growth (S. cerevisiae deletion strains, locus YAL013W, strain DEP1, active compounds read low): 1; normalized growth (S. cerevisiae deletion strains, locus YBR021W, strain FUR4, active compounds read low): 0.991; normalized growth (S. cerevisiae deletion strains, locus YBR229C, strain ROT2, active compounds read low): 0.981; normalized growth (S. cerevisiae deletion strains, locus YCL029C, strain bik1, active compounds read low): 0.961; normalized growth (S. cerevisiae deletion strains, locus YDL035C, strain GPR1, active compounds read low): 0.942; normalized growth (S. cerevisiae deletion strains, locus YDL074C, strain BRE1, active compounds read low): 0.963; normalized growth (S. cerevisiae deletion strains, locus YDL101C, strain DUN1, active compounds read low): 0.98; normalized growth (S. cerevisiae deletion strains, locus YDL134C, strain PPH21, active compounds read low): 0.981; normalized growth (S. cerevisiae deletion strains, locus YDL192W, strain arf1, active compounds read low): 0.934; normalized growth (S. cerevisiae deletion strains, locus YDR101C, strain arx1, active compounds read low): 0.918 (active); normalized growth (S. cerevisiae deletion strains, locus YDR150W, strain NUM1, active compounds read low): 0.988; normalized growth (S. cerevisiae deletion strains, locus YDR162C, strain NBP2, active compounds read low): 0.979; normalized growth (S. cerevisiae deletion strains, locus YDR318W, strain mcm21, active compounds read low): 0.934; normalized growth (S. cerevisiae deletion strains, locus YDR388W, active compounds read low): 0.966; normalized growth (S. cerevisiae deletion strains, locus YDR502C, strain sam2, active compounds read low): 0.91 (active); normalized growth (S. cerevisiae deletion strains, locus YEL061C, strain CIN8, active compounds read low): 0.98; normalized growth (S. cerevisiae deletion strains, locus YER110C, active compounds read low): 0.976; normalized growth (S. cerevisiae deletion strains, locus YER155C, strain BEM2, active compounds read low): 0.973; normalized growth (S. cerevisiae deletion strains, locus YER167W, strain BCK2, active compounds read low): 0.963; normalized growth (S. cerevisiae deletion strains, locus YGL078C, strain dbp3, active compounds read low): 0.987; normalized growth (S. cerevisiae deletion strains, locus YGL086W, strain mad1, active compounds read low): 0.993; normalized growth (S. cerevisiae deletion strains, locus YGL248W, strain PDE1, active compounds read low): 0.973; normalized growth (S. cerevisiae deletion strains, locus YGR078C, strain PAC10, active compounds read low): 0.943; normalized growth (S. cerevisiae deletion strains, locus YGR135W, strain pre9, active compounds read low): 0.954; normalized growth (S. cerevisiae deletion strains, locus YGR229C, strain SMI1, active compounds read low): 0.901; normalized growth (S. cerevisiae deletion strains, locus YGR252W, strain gcn5, active compounds read low): 0.906; normalized growth (S. cerevisiae deletion strains, locus YHR030C, strain SLT2, active compounds read low): 0.961; normalized growth (S. cerevisiae deletion strains, locus YHR079C, strain IRE1 (second series), active compounds read low): 0.953; normalized growth (S. cerevisiae deletion strains, locus YHR094C, strain hxt1, active compounds read low): 0.978; normalized growth (S. cerevisiae deletion strains, locus YHR129C, strain ARP1, active compounds read low): 0.975; normalized growth (S. cerevisiae deletion strains, locus YHR200W, strain rpn10, active compounds read low): 0.938; normalized growth (S. cerevisiae deletion strains, locus YIL066C, strain RNR3, active compounds read low): 0.924; normalized growth (S. cerevisiae deletion strains, locus YIL073C, strain SPO22, active compounds read low): 0.942; normalized growth (S. cerevisiae deletion strains, locus YIL125W, strain kgd1, active compounds read low): 0.983; normalized growth (S. cerevisiae deletion strains, locus YIR030C, strain dcg1, active compounds read low): 0.952; normalized growth (S. cerevisiae deletion strains, locus YJL095W, strain BCK1, active compounds read low): 0.909; normalized growth (S. cerevisiae deletion strains, locus YJL134W, strain LCB3, active compounds read low): 0.977; normalized growth (S. cerevisiae deletion strains, locus YJL168C, strain set2, active compounds read low): 0.968; normalized growth (S. cerevisiae deletion strains, locus YJL187C, strain SWE1 (second series), active compounds read low): 0.944; normalized growth (S. cerevisiae deletion strains, locus YJR043C, strain POL32, active compounds read low): 0.926; normalized growth (S. cerevisiae deletion strains, locus YJR075W, strain HOC1, active compounds read low): 0.974; normalized growth (S. cerevisiae deletion strains, locus YKL009W, strain mrt4, active compounds read low): 0.944; normalized growth (S. cerevisiae deletion strains, locus YKL068W, active compounds read low): 0.995; normalized growth (S. cerevisiae deletion strains, locus YKL085W, strain MDH1 (second series), active compounds read low): 0.982; normalized growth (S. cerevisiae deletion strains, locus YKL085W, strain MDH1, active compounds read low): 0.982; normalized growth (S. cerevisiae deletion strains, locus YKL190W, strain CNB1, active compounds read low): 0.988; normalized growth (S. cerevisiae deletion strains, locus YKR001C, strain vps1, active compounds read low): 0.638 (active); normalized growth (S. cerevisiae deletion strains, locus YLR039C, strain RIC1, active compounds read low): 0.722; normalized growth (S. cerevisiae deletion strains, locus YLR058C, strain SHM2, active compounds read low): 0.966; normalized growth (S. cerevisiae deletion strains, locus YLR102C, strain apc9, active compounds read low): 0.979; normalized growth (S. cerevisiae deletion strains, locus YLR262C, strain YPT6, active compounds read low): 0.827; normalized growth (S. cerevisiae deletion strains, locus YLR268W, strain sec22, active compounds read low): 0.906; normalized growth (S. cerevisiae deletion strains, locus YLR330W, strain CHS5, active compounds read low): 0.983; normalized growth (S. cerevisiae deletion strains, locus YLR342W, strain FKS1 (second series), active compounds read low): 0.882; normalized growth (S. cerevisiae deletion strains, locus YLR371W, strain rom2, active compounds read low): 0.979; normalized growth (S. cerevisiae deletion strains, locus YLR418C, strain cdc73, active compounds read low): 0.9; normalized growth (S. cerevisiae deletion strains, locus YML016C, strain PPZ1, active compounds read low): 0.975; normalized growth (S. cerevisiae deletion strains, locus YML032C, strain rad52, active compounds read low): 0.891 (active); normalized growth (S. cerevisiae deletion strains, locus YML124C, strain tub3, active compounds read low): 0.964; normalized growth (S. cerevisiae deletion strains, locus YMR078C, strain ctf18, active compounds read low): 0.966; normalized growth (S. cerevisiae deletion strains, locus YMR223W, strain ubp8, active compounds read low): 0.921; normalized growth (S. cerevisiae deletion strains, locus YMR263W, strain SAP30, active compounds read low): 0.957; normalized growth (S. cerevisiae deletion strains, locus YMR307W, strain GAS1, active compounds read low): 0.901; normalized growth (S. cerevisiae deletion strains, locus YNL067W, strain RPL9B, active compounds read low): 0.961; normalized growth (S. cerevisiae deletion strains, locus YNL128W, strain TEP1, active compounds read low): 0.972; normalized growth (S. cerevisiae deletion strains, locus YNL153C, strain GIM3, active compounds read low): 0.986; normalized growth (S. cerevisiae deletion strains, locus YNL233W, strain BNI4, active compounds read low): 0.943; normalized growth (S. cerevisiae deletion strains, locus YNL250W, strain rad50, active compounds read low): 0.977; normalized growth (S. cerevisiae deletion strains, locus YNL271C, strain bni1, active compounds read low): 0.985; normalized growth (S. cerevisiae deletion strains, locus YNL298W, strain CLA4, active compounds read low): 0.958; normalized growth (S. cerevisiae deletion strains, locus YNL307C, strain MCK1, active compounds read low): 0.941; normalized growth (S. cerevisiae deletion strains, locus YNL322C, strain KRE1, active compounds read low): 0.989; normalized growth (S. cerevisiae deletion strains, locus YNR052C, strain pop2, active compounds read low): 0.852 (active); normalized growth (S. cerevisiae deletion strains, locus YOL006C, strain TOP1, active compounds read low): 0.921; normalized growth (S. cerevisiae deletion strains, locus YOL012C, strain htz1): 0.749; normalized growth (S. cerevisiae deletion strains, locus YOL147C, strain pex11, active compounds read low): 0.958; normalized growth (S. cerevisiae deletion strains, locus YOR061W, strain CKA2, active compounds read low): 0.963; normalized growth (S. cerevisiae deletion strains, locus YOR069W, strain VPS5, active compounds read low): 0.988; normalized growth (S. cerevisiae deletion strains, locus YOR136W, strain idh2, active compounds read low): 0.967; normalized growth (S. cerevisiae deletion strains, locus YOR144C, strain elg1, active compounds read low): 0.971; normalized growth (S. cerevisiae deletion strains, locus YOR184W, strain ser1, active compounds read low): 0.88; normalized growth (S. cerevisiae deletion strains, locus YOR316C, strain cot1, active compounds read low): 0.972; normalized growth (S. cerevisiae deletion strains, locus YPL055C, strain LGE1, active compounds read low): 0.95; normalized growth (S. cerevisiae deletion strains, locus YPL241C, strain CIN2, active compounds read low): 0.962; normalized growth (S. cerevisiae deletion strains, locus YPR119W, strain clb2, active compounds read low): 0.971; normalized growth (S. cerevisiae deletion strains, locus YPR141C, strain kar3, active compounds read low): 0.985; normalized growth (S. cerevisiae deletion strains, locus YPR163C, strain tif3, active compounds read low): 0.98; normalized growth (S. cerevisiae deletion strains, locus YPR167C, strain met16, active compounds read low): 0.974; normalized growth (S. cerevisiae deletion strains, strain wtn01, active compounds read low): 0.932; normalized growth (S. cerevisiae strains, strain wild type, active compounds read low): 0.954
